PubChem BioAssay (Tox21)
Results filed as inconclusive are left out. Calls of active or inactive are those of the source. Unless noted, the call rests on the fitted dose curve; in most records, active means well fitted curve in the direction sought with a large enough effect in the repeat runs; inconclusive means weak or mixed curves; inactive means no such curve, though single readings can be large; an effect the other way counts as inactive or inconclusive.

Legend:
[1] = qHTS assay to identify small molecule agonists of the hypoxia (HIF-1) signaling pathway (AID 1224846; active means well fitted activation curve with a large enough effect in the signal ratio in the repeat runs, not every such curve was filed as active; the % refers to the signal ratio)
Procedure, shortened: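 Compounds added to ME-180 cells carrying hypoxia-response-element beta-lactamase reporter (0.5% dialyzed FBS, 5 h preplating), 17 h at 37C; agonist activity detected by CCF4-AM B/G FRET read-out.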

[2] = qHTS assay to identify small molecule agonists of H2AX - cell viability counter screen (AID 1224847; calls by dose curve; further: top concentration of the series differs between compounds; nearly all actives have a fitted effect of over 30% in size)
Procedure, shortened: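 Wild-type CHO-K1 cells (10% FBS medium) were plated overnight at 37C, exposed to compounds at 15 concentrations for 3 hr at 37C (0.76% DMSO final), and viability was read as CellTiter-Glo luminescence after 30 min at room temperature.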

[3] = qHTS assay to identify small molecule agonists of the estrogen related receptor (ERR) signaling pathway from Tox21 library (AID 1224849; calls by dose curve; further: nearly all actives have a fitted effect of over 15% in size); conditions: ERR reporter cell line, ONE-Glo luciferase, 18 h; at 92.4 µM (top of the series) unless noted
Procedure, shortened: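 Luminescent agonist read-out (One-Glo, 30-minute room-temperature incubation) following 18-hour compound treatment at 37 C of the ERR cell line, which had been plated 6 hours before dosing.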

[4] = qHTS RealTime-Glo MT Cell Viability Assay in HepG2 cells - 24 hour (AID 1224867); further: nearly all actives have a fitted effect of over 50% in size
Procedure, shortened: (§1)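 Compound treatment began 5 h after plating HepG2 cells (600/well) with NanoLuc luciferase and prosubstrate. Plates stayed at 37 C for 40 h; luminescence was captured at six time points, 0 h through 40 h.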

[5] = qHTS RealTime-Glo MT Cell Viability Assay in HEK293 cells - 32 hour (AID 1224868); further: top concentration of the series differs between compounds; nearly all actives have a fitted effect of over 50% in size
Procedure, shortened: (§2)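 Quantitative high-throughput screen of the Tox21 10K library in HEK293: cells and RealTime-Glo reagents plated together, compound added at 5 h, luminescence monitored through 40 h at 37 C.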

[6] = A CellTox Green Cytotoxicity Assay to monitor cytotoxicity in HEK293 cells - 0 hour (AID 1224869); further: nearly all actives have a fitted effect of over 50% in size
Procedure, shortened: (§3)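 Fluorescence from a DNA-binding dye excluded by viable cells was measured repeatedly in the same HEK293 wells (600 cells/well) during continuous compound exposure at 37 C. Each assay gives one read point: 0, 8, 16, 24, 32 or 40 h.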

[7] = A CellTox Green Cytotoxicity Assay to monitor cytotoxicity in HEK293 cells - 40 hour (AID 1224871); further: nearly all actives have a fitted effect of over 45% in size
Procedure, shortened: as §3

[8] = qHTS RealTime-Glo MT Cell Viability Assay in HEK293 cells - 16 hour (AID 1224872); further: top concentration of the series differs between compounds; nearly all actives have a fitted effect of over 50% in size
Procedure, shortened: as §2

[9] = qHTS RealTime-Glo MT Cell Viability Assay in HepG2 cells - 8 hour (AID 1224873); further: nearly all actives have a fitted effect of over 55% in size
Procedure, shortened: (§4)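 HepG2 cells mixed with RealTime-Glo MT reagents (NanoLuc plus cell-permeant prosubstrate) were seeded at 600 cells/well, incubated 5 h at 37 C/5% CO2, then pinned with compounds in DMSO; nonlytic luminescence tracked viability during 40 h treatment.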

[10] = A CellTox Green Cytotoxicity Assay to monitor cytotoxicity in HEK293 cells - 24 hour (AID 1224875); further: nearly all actives have a fitted effect of over 45% in size
Procedure, shortened: as §3

[11] = A CellTox Green Cytotoxicity Assay to monitor cytotoxicity in HepG2 cells - 16 hour (AID 1224876); further: nearly all actives have a fitted effect of over 45% in size
Procedure, shortened: (§5)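 Real-time cytotoxicity: fluorescence of a cell-impermeant cyanine dye binding DNA of dead HepG2 cells, measured repeatedly (0–40 h) during compound exposure at 37 C. Cells seeded 600/well with reagent, dosed after 5 h.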

[12] = A CellTox Green Cytotoxicity Assay to monitor cytotoxicity in HepG2 cells - 24 hour (AID 1224878); further: nearly all actives have a fitted effect of over 45% in size
Procedure, shortened: as §5

[13] = A CellTox Green Cytotoxicity Assay to monitor cytotoxicity in HepG2 cells - 40 hour (AID 1224879); further: nearly all actives have a fitted effect of over 40% in size
Procedure, shortened: as §5

[14] = qHTS RealTime-Glo MT Cell Viability Assay in HEK293 cells - 0 hour (AID 1224880)
Procedure, shortened: (§6)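 Luminescence, which tracks viable cell number through reduction of the prosubstrate to a NanoLuc substrate, was read over continuous 37 C culture. Cells (600/well) were premixed with reagent and rested 5 h before 23 nL of compound in DMSO was pinned.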

[15] = A CellTox Green Cytotoxicity Assay to monitor cytotoxicity in HepG2 cells - 0 hour (AID 1224882); further: nearly all actives have a fitted effect of over 35% in size
Procedure, shortened: as §5

[16] = qHTS RealTime-Glo MT Cell Viability Assay in HepG2 cells - 40 hour (AID 1224870); further: nearly all actives have a fitted effect of over 50% in size
Procedure, shortened: as §4

[17] = qHTS RealTime-Glo MT Cell Viability Assay in HEK293 cells - 40 hour (AID 1224874); conditions: RealTime-Glo luminescence; max response: active compounds read low; further: nearly all actives have a fitted effect of over 50% in size
Procedure, shortened: as §6

[18] = qHTS RealTime-Glo MT Cell Viability Assay in HepG2 cells - 32 hour (AID 1224877); further: nearly all actives have a fitted effect of over 55% in size
Procedure, shortened: as §1

[19] = A CellTox Green Cytotoxicity Assay to monitor cytotoxicity in HEK293 cells - 32 hour (AID 1224881); further: nearly all actives have a fitted effect of over 40% in size
Procedure, shortened: as §3
On the % scale 0 is the no-effect control and ±100 the full control effect.

C=CC(=O)N(C)C
inactive: outcome [1] | Potency [2] | activity change, positive = activation [3] -4.19% | Potency [4] | Potency [5] | Potency [6] | Potency [7] | Potency [8] | Potency [9] | Potency [10] | Potency [11] | Potency [12] | Potency [13] | Potency [14] | Potency [15]

Cc1ccc(CCl)cc1
inactive: outcome [1] | Potency [2] | activity change, positive = activation [3] -1.8% | Potency [4] | Potency [5] | Potency [6] | Potency [16] | Potency [7] | Potency [8] | Potency [9] | max response [17] 2.72% | Potency [10] | Potency [11] | Potency [18] | Potency [12] | Potency [14] | Potency [19] | Potency [15]

COS(=O)(=O)c1ccc(C)cc1
inactive: outcome [1] | Potency [2] | Potency [4] | Potency [5] | Potency [6] | Potency [16] | Potency [7] | Potency [8] | Potency [9] | max response [17] 16.1% | Potency [10] | Potency [11] | Potency [18] | Potency [12] | Potency [13] | Potency [14] | Potency [19] | Potency [15]

Cc1cc(C)cc(OP(=O)(Oc2cc(C)cc(C)c2)Oc2cc(C)cc(C)c2)c1
inactive: outcome [1] | Potency [2] | activity change, positive = activation [3] 0.886% | Potency [4] | Potency [5] | Potency [6] | Potency [16] | Potency [7] | Potency [8] | Potency [9] | max response [17] -16.9% | Potency [10] | Potency [11] | Potency [18] | Potency [12] | Potency [13] | Potency [14] | Potency [19] | Potency [15]

CCSC(C)CC1CC(=O)C(/C(CC)=N/OC/C=C/Cl)=C(O)C1 (configuration not stated)
inactive: outcome [1] | Potency [2] | activity change, positive = activation [3] -10.8% [at 42.5 µM] | Potency [4] | Potency [5] | Potency [6] | Potency [16] | Potency [7] | Potency [8] | Potency [9] | max response [17] 0.0447% | Potency [10] | Potency [11] | Potency [12] | Potency [13] | Potency [14] | Potency [19] | Potency [15]

C[C@@H](Oc1ccc(Cl)cc1Cl)C(=O)O
inactive: outcome [1] | Potency [2] | Potency [4] | Potency [5] | Potency [6] | Potency [16] | Potency [7] | Potency [8] | Potency [9] | max response [17] 0.534% | Potency [10] | Potency [11] | Potency [18] | Potency [12] | Potency [14] | Potency [19] | Potency [15]

FC(Cl)(Cl)Cl
inactive: outcome [1] | Potency [2] | Potency [4] | Potency [5] | Potency [6] | Potency [16] | Potency [7] | Potency [8] | Potency [9] | max response [17] -2.7% | Potency [10] | Potency [11] | Potency [18] | Potency [12] | Potency [13] | Potency [14] | Potency [19]
